Laboratory results: PubChem BioAssay AID449739 (Vanderbilt High Throughput Screening Facility, 2010)
Screen size: about 100,000 compounds; about 4,200 (4.2%) were called active. Many of the other results were omitted from the sample, so actives are more common in it than they were. Values without a mark were called inactive.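 How the source made its calls: active means single-dose well whose peak fluorescence ratio is a statistical outlier from its plate by either plate-standardised score or position-corrected B-score; inactive means the rest.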

Each compound was assayed against Voltage-dependent T-type calcium channel subunit alpha-1H (Homo sapiens) (UniProt O95180) (assay: Cav3.2 calcium influx blockers – cell-based, Fluo-4 calcium fluorescence, FDSS, MLSMR library, primary screen (AID 449739)). Conditions: Cav3.2-expressing cells, at 10 µM, stronger effect = lower value.
Sequence of Voltage-dependent T-type calcium channel subunit alpha-1H (Homo sapiens) (O95180 whole entry, looked up): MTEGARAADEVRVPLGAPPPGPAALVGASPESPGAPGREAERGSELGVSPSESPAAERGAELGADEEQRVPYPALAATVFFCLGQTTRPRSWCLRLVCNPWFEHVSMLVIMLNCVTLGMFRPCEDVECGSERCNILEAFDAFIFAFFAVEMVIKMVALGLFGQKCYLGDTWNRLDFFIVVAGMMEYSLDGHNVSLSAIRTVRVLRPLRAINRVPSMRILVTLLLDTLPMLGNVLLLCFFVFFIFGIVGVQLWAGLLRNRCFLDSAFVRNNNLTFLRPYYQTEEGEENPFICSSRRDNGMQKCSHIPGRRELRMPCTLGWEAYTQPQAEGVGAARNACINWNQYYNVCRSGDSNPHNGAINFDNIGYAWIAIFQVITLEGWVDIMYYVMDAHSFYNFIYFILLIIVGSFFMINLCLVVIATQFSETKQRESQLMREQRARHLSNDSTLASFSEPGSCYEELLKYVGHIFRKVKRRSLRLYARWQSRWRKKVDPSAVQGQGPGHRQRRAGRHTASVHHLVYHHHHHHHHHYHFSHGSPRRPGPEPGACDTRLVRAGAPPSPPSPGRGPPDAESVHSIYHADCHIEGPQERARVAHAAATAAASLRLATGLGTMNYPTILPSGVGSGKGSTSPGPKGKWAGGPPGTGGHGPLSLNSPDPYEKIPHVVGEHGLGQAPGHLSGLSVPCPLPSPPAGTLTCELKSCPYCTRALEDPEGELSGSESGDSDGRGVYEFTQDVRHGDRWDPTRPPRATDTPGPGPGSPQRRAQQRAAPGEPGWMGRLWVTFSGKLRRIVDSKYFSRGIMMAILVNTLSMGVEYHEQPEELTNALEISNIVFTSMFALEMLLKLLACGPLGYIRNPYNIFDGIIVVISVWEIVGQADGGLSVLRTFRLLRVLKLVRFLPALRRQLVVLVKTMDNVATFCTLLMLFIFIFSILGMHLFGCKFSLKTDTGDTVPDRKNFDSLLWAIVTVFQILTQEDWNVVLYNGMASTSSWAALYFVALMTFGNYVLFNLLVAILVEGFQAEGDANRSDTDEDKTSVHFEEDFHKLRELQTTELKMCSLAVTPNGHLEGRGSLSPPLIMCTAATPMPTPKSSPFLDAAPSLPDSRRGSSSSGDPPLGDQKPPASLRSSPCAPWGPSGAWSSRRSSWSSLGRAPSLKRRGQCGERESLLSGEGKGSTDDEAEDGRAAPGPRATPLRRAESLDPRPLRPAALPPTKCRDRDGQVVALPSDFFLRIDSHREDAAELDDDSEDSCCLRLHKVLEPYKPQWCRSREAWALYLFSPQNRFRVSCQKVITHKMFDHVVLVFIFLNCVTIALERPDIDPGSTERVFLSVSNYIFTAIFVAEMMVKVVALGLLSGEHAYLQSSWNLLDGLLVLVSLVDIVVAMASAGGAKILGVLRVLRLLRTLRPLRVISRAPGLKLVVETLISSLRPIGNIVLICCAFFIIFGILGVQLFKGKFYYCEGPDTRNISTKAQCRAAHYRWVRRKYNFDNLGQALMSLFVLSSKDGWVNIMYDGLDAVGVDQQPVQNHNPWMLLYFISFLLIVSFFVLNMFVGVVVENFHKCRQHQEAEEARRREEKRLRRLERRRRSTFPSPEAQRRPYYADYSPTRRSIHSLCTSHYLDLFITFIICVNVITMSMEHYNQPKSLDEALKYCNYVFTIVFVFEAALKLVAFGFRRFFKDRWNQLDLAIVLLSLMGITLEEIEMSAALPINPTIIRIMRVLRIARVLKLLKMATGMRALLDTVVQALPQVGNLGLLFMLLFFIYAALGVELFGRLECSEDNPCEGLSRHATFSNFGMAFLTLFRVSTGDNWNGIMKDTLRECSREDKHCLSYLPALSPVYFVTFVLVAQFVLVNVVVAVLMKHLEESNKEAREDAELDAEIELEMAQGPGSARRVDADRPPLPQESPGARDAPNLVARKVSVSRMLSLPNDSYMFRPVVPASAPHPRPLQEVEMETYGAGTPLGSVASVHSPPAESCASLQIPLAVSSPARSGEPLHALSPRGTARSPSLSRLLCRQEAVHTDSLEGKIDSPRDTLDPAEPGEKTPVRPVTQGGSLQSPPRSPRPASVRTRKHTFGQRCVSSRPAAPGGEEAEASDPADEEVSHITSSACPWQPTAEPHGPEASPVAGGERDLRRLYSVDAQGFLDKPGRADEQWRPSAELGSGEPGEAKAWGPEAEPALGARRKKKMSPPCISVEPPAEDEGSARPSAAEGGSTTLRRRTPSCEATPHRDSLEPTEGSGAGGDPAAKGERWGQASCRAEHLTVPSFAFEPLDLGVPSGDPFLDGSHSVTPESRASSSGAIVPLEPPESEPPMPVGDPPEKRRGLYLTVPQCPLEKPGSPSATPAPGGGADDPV
In the case of CCCCc1nnc(NC(=O)CSc2nc(C)cc(=O)[nH]2)s1, the B-score is reported as -0.0258.
In the case of CCCC(=O)NC(Nc1ccccc1OC)C(Cl)(Cl)Cl (stereo not drawn), the B-score is reported as 0.143.
Work on CCn1c(COc2ccc(OC)cc2)nnc1SCC(=O)Nc1cc(OC)ccc1OC yielded a B-score of -0.694.
In the case of O=C(CCc1ccc(S(=O)(=O)NC2CCCCC2)cc1)NCc1ccccc1, the B-score is reported as -2.7.
With CCO[C@H]1OC(C(=O)Nc2ccccc2)=C[C@@H](C2CC2)[C@@H]1CCCO the B-score was 0.964.
In the case of CCOC(=O)CSc1ncc(-c2cccc(Cl)c2)cn1, the B-score is reported as 0.28.
For Brc1ccc(C2=CC(c3ccco3)n3ncnc3N2)cc1 (stereo not drawn), the B-score was -4.77 (active).
CCn1c(O)c(N=NC2=NC(=O)CS2)c2cc(C)ccc21 was tested, and the B-score was -4.99 (active).
With CC(C)(C)C(=O)Nc1ccc(C(=O)N/N=C/c2ccccc2OC(=O)c2ccc(Cl)cc2Cl)cc1 the B-score was -2.74.
Work on N=c1c2c(-c3ccccc3)c(-c3ccccc3)oc2ncn1Cc1ccco1 yielded a B-score of -2.43.
For CC1(C)Cc2ccccc2-c2nc(CN3CCOCC3)[nH]c(=O)c21, the B-score was -0.167.
In the case of COc1ccc(-c2n[nH]c(C)c2-c2ccc(OC)c(OC)c2)c(O)c1, the B-score is reported as -1.02.
O=C(NCC(=O)N(Cc1cccs1)C(C(=O)NC1CCCCC1)c1ccco1)c1cccs1 (stereo not drawn) was tested, and the B-score was -6.73 (active).
Work on COC(=O)C1=C(C(=O)OC)[C@@H]2N(C)c3ccccc3[C@@]23C[C@@H](C(=O)OC)N(C(=O)c2ccco2)C3=N1 yielded a B-score of 0.92.
In the case of O=C(NC1(C(F)(F)F)N=C2SCCN2C1=O)c1ccco1 (stereo not drawn), the B-score is reported as 0.645.
Cc1nnc(SCC(=O)N2CCc3ccccc3C2)s1 showed a B-score of 0.719.
With O=C(NC(Nc1nc2ccc([N+](=O)[O-])cc2s1)(C(F)(F)F)C(F)(F)F)c1ccccc1 the B-score was -8.17 (active).
COc1ccccc1C(=O)Nc1ccc(NC(=O)c2ccco2)c(C)c1 was tested, and the B-score was -5.24 (active).
In the case of C/C(=N\NC(=O)c1ccccc1C)c1ccc(N2CCOCC2)cc1, the B-score is reported as -0.0283.
Compound CCOC(=O)COc1ccc(Cl)cc1C1NC(=O)NC(C)=C1C(C)=O (stereo not drawn) has a B-score of 0.0116.
Work on Cc1nnc(NC(=O)CSc2nc(C3CCCCC3)nc3ccccc23)s1 yielded a B-score of -0.12.
In the case of CCCn1c(C(O)c2cc(OC)ccc2OC)nc2ccccc21 (stereo not drawn), the B-score is reported as -1.69.
With COC(=O)/C(=C\Nc1ccccc1)NC(=O)c1ccc(Cl)cc1Cl the B-score was -5.14 (active).
CCOc1ccc(C2=CC(c3ccccc3)n3ncnc3N2)cc1 (stereo not drawn) was tested, and the B-score was -0.0885.
Cc1cc2ncn(CCCCOc3ccccc3)c2cc1C was tested, and the B-score was -4.34 (active).
Compound O=C(CCCn1c(=O)[nH]c2cc(Cl)ccc2c1=O)NCCN1CCN(c2ccccc2)CC1 has a B-score of 0.27.
COC(=O)c1ccc(C2C(Oc3ccccc3C)C(=O)N2CCc2ccc(OC)c(OC)c2)cc1 (stereo not drawn) was tested, and the B-score was -2.96.
For COc1ccc(CNC(=O)[C@@H]2CC=C[C@@H]3CCN(C4CC4)C(=O)[C@@H]32)cc1, the B-score was 1.86.
With O=C1N=C2SCCN2/C1=C\c1c(Cl)cccc1Cl the B-score was -7.62 (active).
With CCOc1ccc(C(=O)NC2CCN(C(=O)Nc3ccccc3OC)CC2)cc1 the B-score was 1.41.
With Cc1nn(-c2ccccc2)c(C)c1C(=O)OCC(=O)NC(=O)NC1CCCCC1 the B-score was -5.85 (active).
In the case of CC(C)[C@@H]1NC(=O)c2cc([N+](=O)[O-])cc(I)c2NCCC[C@@H](C(=O)NC(CC(=O)O)C(N)=O)NC(=O)[C@H](CO)NC1=O (stereo partly drawn), the B-score is reported as 0.105.
Nc1c(-c2cccc(Cl)c2)cnn1-c1cccc([N+](=O)[O-])c1 was tested, and the B-score was -4.85 (active).
Work on CCn1cc(C(=O)NCc2ccc3c(c2)OCO3)c2cc(OC)c(OC)cc2c1=O yielded a B-score of 0.417.
Compound Cc1cccc(NC(=S)NCc2ccc3[nH]c4c(c3c2)CCCC4)c1 has a B-score of -3.54.
For CC(C)(C)NS(=O)(=O)CC12CCC(CC1=O)C2(C)C (stereo not drawn), the B-score was 0.0444.
In the case of O=C(NCCc1ccccc1)c1ccc(OCCOc2ccccc2)cc1, the B-score is reported as -0.578.
O=C(COc1ccc2c(C(F)(F)F)cc(=O)oc2c1)Nc1ccc2c(c1)OCCO2 showed a B-score of -0.232.
CCOC(=O)CN1C(=O)N[C@@H](c2ccc(Br)cc2)C(C(C)=O)=C1C showed a B-score of 1.08.
CCOc1ccc2nc(N3CCCN(C(=O)Nc4ccccc4C)CC3)c(C#N)cc2c1 was tested, and the B-score was -4.45 (active).
With CCOc1ccc(OCC)c(-c2c(=O)n(OCc3ccc(Cl)cc3)c3ccccc3[n+]2[O-])c1 the B-score was -1.31.
For CC(C)(C)CN1C(=O)C(=O)NC[C@H]1Cc1cccc2ccccc12, the B-score was 0.844.
For COC(=O)c1cc(Cl)c(NC(=O)c2ccco2)cc1OC, the B-score was -0.41.
N/C(=N\OC(=O)Nc1ccc(Cl)c(Cl)c1)c1ncc(C(F)(F)F)cc1Cl was tested, and the B-score was -0.00792.
COc1ccc2oc(C)c(NC(C)=O)c2c1 gave a B-score of 0.131.
O=C(c1cccc2ccccc12)N1CCN(c2ccccc2F)CC1 was tested, and the B-score was -2.56.
In the case of Cc1ccc(NC(=O)C2CC(c3ccc(F)cc3)=NO2)cc1 (stereo not drawn), the B-score is reported as 0.0436.
Compound CCN(CC)c1ccc(NC(=O)c2ccc(Cl)nc2)cc1 has a B-score of -0.986.
For COc1cc(OC)cc(C(=O)NC2CCN(C(=O)N3c4ccccc4Sc4ccccc43)CC2)c1, the B-score was -3.52 (active).
Compound COc1ccc(-c2cn(-c3ccc(C)cc3)c(=O)n2CC(=O)Nc2ccc(OC)c(OC)c2)cc1 has a B-score of -1.46.
Cc1cccc(C(=O)Nc2ccc(C(=O)/C=C/c3cccs3)cc2)c1 showed a B-score of -1.78.
For O=C(CC1NCCNC1=O)Nc1ccc(Oc2ccccc2)cc1 (stereo not drawn), the B-score was -5.21 (active).
C/C=C(\C)C(=O)N1CC2(CC(c3cccc(NC(=O)CCCCC)c3)=NO2)C[C@@H]1C(N)=O (stereo partly drawn) was tested, and the B-score was -0.0964.
Compound O=C(CN1C(=O)NC2(CCCC2)C1=O)Nc1ccc(F)c(F)c1F has a B-score of 0.274.
Work on CCCC(=O)Nc1nc2ccc(NC(=O)c3cccnc3)cc2s1 yielded a B-score of -0.392.
In the case of Cc1[nH]c2ccccc2c1C(=O)COC(=O)C(C)C, the B-score is reported as 0.085.
For Cc1nc(C)c(-c2csc(NCCc3ccccc3)n2)s1, the B-score was -6.45 (active).
Compound COc1ccccc1CNC(=O)c1ccc(SC)cc1OC has a B-score of -2.74.
Work on COc1ccc2nc(SCC(=O)Nc3c(C)cc(C)cc3C)[nH]c2c1 yielded a B-score of -0.844.
Work on O=c1[nH]n(-c2cccc(Cl)c2)c2ncccc12 yielded a B-score of 0.173.
Cc1cccc(NC(=O)CN2CCCN(S(=O)(=O)c3ccc(Br)s3)CC2)c1 was tested, and the B-score was -4.23 (active).
O=C(Nc1ccccc1)O/N=C1\CCCCC1c1ccc([N+](=O)[O-])cc1[N+](=O)[O-] (stereo not drawn) was tested, and the B-score was -1.88.
In the case of CCCCC(=O)Nc1nc(C)c(-c2csc(Nc3ccc(Cl)cc3)n2)s1, the B-score is reported as 0.015.
With O=C(CNC(=O)Cc1ccccc1)NCC(=O)OCC(=O)c1ccccc1Cl the B-score was 0.107.
COc1ccc(-c2nnn(CC(=O)N(CCO)C(C(=O)NC3CCCC3)c3ccc(F)cc3)n2)cc1 (stereo not drawn) showed a B-score of -1.11.
For COC(=O)C1=C(Nc2ccc(OC)cc2)C=C(C)C(C(=O)OC)C1c1ccc(C)cc1 (stereo not drawn), the B-score was -5.75 (active).
O=C(Cc1ccccc1)N/N=C/c1ccc(Cl)cc1Cl was tested, and the B-score was -0.673.
Work on COC/C=C/C1=CC2=CC(=O)C(C)(OC(=O)CCC(=O)OC)C(=O)C2=CO1 (stereo not drawn) yielded a B-score of -0.853.
With C=CCn1c(N)cc(=O)nc1SCC(=O)Nc1cccc2ccccc12 the B-score was -0.0155.
Work on Cc1cc2nc(C)n(CCCNC(=O)Nc3ccccc3)c2cc1C yielded a B-score of -1.52.
CCC(C)NC(=O)CSC1=Nc2ccccc2C2=NC(CCC(=O)NCc3ccco3)C(=O)N12 (stereo not drawn) was tested, and the B-score was 0.161.
For COc1ccccc1NC(=O)CC(NCCN(C)C)C(=O)O (stereo not drawn), the B-score was -0.277.
With c1ccc(CSc2nnc(-c3ccco3)n2Cc2ccccc2)cc1 the B-score was -4.26 (active).
O=C1N=C(N2CCCC2)S/C1=C\c1cccc(Br)c1 showed a B-score of 0.36.
Work on Cc1cc(C)cc(OCC(=O)NNC(=O)c2cc3ccccc3oc2=O)c1 yielded a B-score of 0.0296.
Work on COc1ccc(SCc2noc(C(=O)NCC3CCCO3)c2C(=O)O)cc1 (stereo not drawn) yielded a B-score of 1.72.
In the case of COc1ccc(Cl)cc1C(=O)NCC#N, the B-score is reported as 0.746.
For COc1cccc(/C=N/NC(=O)C(=O)N2CCCC2)c1, the B-score was 1.2.
O=C(CSc1nnc(-c2cccs2)n1-c1ccccc1)NCc1ccco1 was tested, and the B-score was 0.148.
Cc1cn(C)c(=O)n(C)c1=O gave a B-score of 0.776.
For COc1cccc(NC(=S)N(CCc2c(C)[nH]c3ccccc23)Cc2ccco2)c1, the B-score was -2.67.
O=C(CSCc1ccc([N+](=O)[O-])cc1)Nc1cccc(C(=O)Nc2ccccc2C(=O)O)c1 was tested, and the B-score was -1.32.
Compound CS(=O)(=O)N1CCN(c2ccc(C(=O)NC3C4CC5CC(C4)CC3C5)cc2[N+](=O)[O-])CC1 (stereo not drawn) has a B-score of 0.716.
With COC(=O)CN1C(C)=Nc2ccc(Br)cc2C1c1ccccc1 (stereo not drawn) the B-score was -0.737.
With CN(C)c1ccc(NC(=S)N(CCc2ccccc2)C2CC(=O)N(c3c(Cl)cccc3Cl)C2=O)cc1 (stereo not drawn) the B-score was -7.09 (active).
O=C(Nc1ccccc1)N1CCN(Cc2ccccc2)CC1 was tested, and the B-score was 0.4.
Compound Cc1nc(NC(=O)c2cccc(Cl)c2)sc1-c1csc(Nc2cccc(Cl)c2)n1 has a B-score of 1.63.
Work on COc1ccc(C2/C=C\CN(S(=O)(=O)c3cccs3)CC(=O)N2Cc2ccc(F)cc2)cc1 (stereo not drawn) yielded a B-score of -1.93.
CCOc1ccccc1Nc1nnc(SCc2ccc(C(=O)OC)o2)s1 was tested, and the B-score was -3.2.
Compound Cc1nn(C)cc1/C=N/NC(=O)c1sc2ccccc2c1Cl has a B-score of 2.17.
In the case of CCn1cc(C(=O)NCC2COc3ccccc3O2)c2cc(OC)c(OC)cc2c1=O (stereo not drawn), the B-score is reported as -0.122.
For C[C@@H]1CC[C@]2(O[C@@H](CCO)C[C@H](O)[C@H]2O)O1, the B-score was 0.111.
COc1ccccc1NC(=O)CSc1nnc(Cc2cccn2C)n1-c1ccc(F)cc1 was tested, and the B-score was -2.37.
